Experimental findings from ChEMBL document CHEMBL3988442, “University of Dundee, Small-Polar-MMV Screening Library” (2021) are described below.

Molecules are shown by their SMILES. The whole screen tested about 69,000 compounds, of which about 950 (1.4%) showed an effect of 50% or more. The list comes from a sample in which strong results are over-represented; it also holds similar structures and randomly drawn compounds.

In the assay the test system is Mycobacterium tuberculosis. Put plainly: Cornell M. t heat shock assay. Note: in the data most compounds retested in dose-response had high values. Also noted: dose or concentration left out as unconfirmed. The class given is functional, organism-based.
As to `Cc1ccc(CN2CCc3onc(C(=O)Nc4cccnc4)c3C2)o1.O=C(O)C(F)(F)F.O=C(O)C(F)(F)F`, the “Percent Effect” value is 26.18%.
For `Cc1nc(N2CCCC2)nc2c1CCN(Cc1ccoc1)CC2.O=C(O)C(F)(F)F`, the “Percent Effect” value turned out to be 64.12%.
To `CC(C)COC(C)C(=O)NCCNS(C)(=O)=O` (configuration not stated) belongs -20.75%.
To `COCCNc1nc(C)nc2c1CCN(C[C@H]1CC[C@@H](N)CC1)CC2` belongs -33.02%; to `COCCN1CCCC2(CCC(=O)N2Cc2cccnc2)C1.O=C(O)C(F)(F)F` (configuration not stated), -18.4%; to `COCCCN(Cc1cc(O)nc2ccccc12)C(=O)NC(C)C`, -0.9795%.
In the case of `CCN1CCC2(CCN(Cc3ccc(OC)cc3)CC2)C1=O.O=C(O)C(F)(F)F`, the “Percent Effect” value worked out at -24.62%.
To `O=C(CN1CCCC1Cn1cncn1)Nc1nccs1` (configuration not stated) belongs 4.576%; to `Cc1cnn(CC2CN(Cc3nc4ccccc4s3)CCO2)c1` (configuration not stated), -2.009%; to `O=C(O)C(F)(F)F.O=C(O)C(F)(F)F.c1cc(CO[C@@H]2CC[C@H]3[C@H]2OCCN3CC2CCOCC2)ccn1`, -2.91%.
For `Cc1csc2ncc(-c3ccnc(N4CCCC[C@@H]4CO)n3)c(=O)n12` the value was 73.7%.
As for `Cc1ccoc1C(=O)N1CCn2nnc(COc3cccnc3)c2C1.O=C(O)C(F)(F)F`, the “Percent Effect” value is listed as -27.69%.
Take `Cc1ccc(C2CCCN2S(=O)(=O)N(C)CCc2ccccn2)o1` (configuration not stated): the “Percent Effect” value turned out to be 69.2%.
Take `c1ccc(CO[C@@H]2CN(Cc3ccoc3)[C@@H]3COC[C@@H]32)nc1`: the “Percent Effect” value is listed as 52.89%.
On to `CN(Cc1cccc(F)c1)C(=O)CS(=O)(=O)Cc1ccc(Cl)c(Cl)c1`, for which the “Percent Effect” value is 52.33%.
With `COC[C@]1(O)CCN(Cc2c[nH]c(CC3CCCC3)n2)CC1(C)C`, the “Percent Effect” value worked out at -12.53%.
To `N#Cc1cccc(CN2C(=O)C3(CCNCC3)Nc3ccccc32)c1` belongs -29.61%; to `CN(Cc1noc(C2CC2)n1)C1CCN(Cc2ccncc2)C1` (configuration not stated), 51.32%; to `Cc1cnn(CC2CCCN2CC(=O)Nc2cc(C)nn2C)c1` (configuration not stated), 19.4%.
For the compound `CC(C)c1nnc2n1CCN(Cc1csc(-c3cnn(C)c3)n1)C2`, the “Percent Effect” value is reported as 2.86%.
As for `COc1ccc(C)nc1NC(=O)CCc1c(C)nn(C)c1C`, the “Percent Effect” value was -18.22%.
In the case of `c1cncc(COc2ccccc2CNC2CCc3ncnn3C2)c1` (configuration not stated), the “Percent Effect” value is recorded as 103.3%.
With `c1coc(-c2nc(CNCCn3cccn3)cs2)c1`, the “Percent Effect” value worked out at -1.03%.
Take `COCCN1CC2(CCOCC2)c2cc(NC(=O)C3CC=CC3)ccc21.O=C(O)C(F)(F)F`: the “Percent Effect” value stood at 100.7%.
Take `COc1cc(C2CC(=O)c3c(O)cc(O)cc3O2)ccc1O` (configuration not stated): the “Percent Effect” value came out at 5.655%.
To `COC1CN(C(=O)COC(C)=O)CCC(=O)N(C)c2ccccc21` (configuration not stated) belongs 45.97%; to `Cc1nn(C)c(Cl)c1C1CCCN1C(=O)c1ccc(C(N)=O)cn1` (configuration not stated), -15.15%.
For the compound `COc1ccc(CN2C[C@H]3C[C@H](C(=O)Nc4cccnc4)[C@@H](C2)O3)cc1`, the “Percent Effect” value was determined as 4.187%.
For the compound `Cn1cc(-c2nc(CN3CCc4c(ncn4C4CC4)C3)cs2)cn1`, the “Percent Effect” value was 19.08%.
In the case of `CCC(=O)N1CCC2(CC1)CN(CCO)Cc1ccccc12.O=C(O)C(F)(F)F`, the “Percent Effect” value is -19.17%.
With `CCCS(=O)(=O)N1CCCC(c2nc(-c3ccccc3)c[nH]2)C1` (configuration not stated), the “Percent Effect” value turned out to be 97.89%.
As for `CC(=O)N1N=C(c2ccccc2)OC1C(=O)NCCOc1ccccc1` (configuration not stated), the “Percent Effect” value was found to be 46.95%.
For `CCN(CC)Cc1cn2c(n1)CN(C(=O)Cc1ccsc1)CC2.O=C(O)C(F)(F)F`, the “Percent Effect” value was -4.189%.
Regarding `O=C(c1ccc(-c2cccc3c2CCNC3)o1)N1CCOCC1`, the “Percent Effect” value is on record as 23.74%.
For the compound `CC(C)c1cc(NC(=O)CN2CCCC2Cn2cncn2)on1` (configuration not stated), the “Percent Effect” value was determined as -8.042%.
With `CC(c1cccc(F)c1)N1CCN(Cc2nccn2C)CC1` (configuration not stated), the “Percent Effect” value is on record as -12.42%.
Consider `CN(C)C(=O)c1cn2cc(-c3ccccc3Cl)n(CC3CC3)c(=O)c2n1`, for which the “Percent Effect” value amounted to 22.72%.
Consider `CCN(Cc1c(F)cccc1Cl)c1cc(C2CCNCC2)nc(C)n1`, for which the “Percent Effect” value is 69.57%.
Regarding `COCCN(C)C1COC2(CCN(Cc3cccc(F)c3)CC2)C1.O=C(O)C(F)(F)F.O=C(O)C(F)(F)F` (configuration not stated), the “Percent Effect” value is listed as -38.12%.
To `Cc1ccoc1C(=O)N1C[C@H](OCc2cccnc2)[C@H]2OCCC[C@H]21.O=C(O)C(F)(F)F` belongs -24.06%; to `CCOc1ccc(C2C3=C(O)OCC3=Nc3nc(SC)nc(N)c32)cc1` (configuration not stated), 5.942%.
For `Cc1nccn1-c1cccc(C2CCCN2)n1.Cl` (configuration not stated) the value was -11.58%; for `CN(C)[C@@H]1CN(Cc2ccc(O)cc2)C[C@H]1c1cn(C)c2ccccc12.Cl`, 10.72%.
On to `COCC(=O)NC[C@H]1CC[C@H](c2ccnc3ncnn32)CC1`, for which the “Percent Effect” value is on record as 20.19%.
With `CN(C)CCN1C(=O)CCC12CCN(Cc1cccs1)CC2.O=C(O)C(F)(F)F.O=C(O)C(F)(F)F`, the “Percent Effect” value came out at -4.329%.
For the compound `O=C(CSCC1CC1)N1CCCC(c2nccn2Cc2ccccn2)C1` (configuration not stated), the “Percent Effect” value is on record as -24.76%.
In the case of `O=C(NCCc1cccs1)[C@H]1CO[C@H]2CCN(C3CCC3)C[C@H]2C1.O=C(O)C(F)(F)F`, the “Percent Effect” value is on record as 6.34%.
In the case of `CNC(=O)CN1CCOCC2(CCCN(Cc3ccsc3)C2)C1.O=C(O)C(F)(F)F.O=C(O)C(F)(F)F` (configuration not stated), the “Percent Effect” value is listed as -10.69%.
`O=C(C1CC1)N1CC[C@@H]2[C@H](CC1)N(Cc1cccnc1)CCS2(=O)=O.O=C(O)C(F)(F)F.O=C(O)C(F)(F)F`: the “Percent Effect” value is recorded as -20.85%.
Regarding `Cc1cc(Nc2ccccn2)nc(C2CCCN(CCO)C2)n1.O=CO` (configuration not stated), the “Percent Effect” value is given as -14.49%.
On to `CN(C)C(=O)N1CCC2(CCCN(Cc3cnn(C)c3)C2)C1.O=C(O)C(F)(F)F` (configuration not stated), for which the “Percent Effect” value came out at -9.776%.
For `CCCNC(=O)CCC(=O)N1CCC(c2noc3cc(F)ccc23)CC1` the value was 9.612%; for `O=C(CN1CCOC(CNc2cccnn2)C1)NCc1ccccn1` (configuration not stated), -12.01%.
`Cc1cc(C[C@@H]2CCC[C@H]2NCc2cc(F)ccc2F)on1.O=C(O)CC(O)(CC(=O)O)C(=O)O`: the “Percent Effect” value is on record as -16.01%.
For `CC(CNS(N)(=O)=O)Oc1cccc(Cl)c1` (configuration not stated) the value was -31.66%; for `CC(C)Oc1cccc(CNC(Cc2ccsc2)c2nccs2)c1.Cl` (configuration not stated), 2.523%.
Take `CC[C@@H]1N(Cc2nccs2)CCC[C@]12CCC(=O)N2C.O=C(O)C(F)(F)F`: the “Percent Effect” value was determined as -9.457%.
